This is a sample that favours compounds with a hit; in the whole collection about 4.1% have one here.
hcDAF12 agonist = H. contortus DAF-12 nuclear receptor activators, primary screen, cell-based, luminescence, HEK293, lit1-tk-luc reporter; HEK293 hcDAF-12 lit1-tk-luc reporter; 0% DMSO, 100% Δ7-dafachronic acid; activation, % at 6.8 µM; hit rate 1.4% among 370,000; AID 652067, 2013;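 active = activation above the mean of all tested compounds plus 3 SD, cut at about 5.5% in these data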;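 note: 100% = response to 3 µM Δ7-dafachronic acid high control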
ssDAF12 agonist = S. stercoralis DAF-12 nuclear receptor activators, primary screen, cell-based, luminescence, HEK293, GRIP1 co-expression, lit1-tk-luc | hit rate 1% among 370,000 | activation, % at 6.8 µM | AID 652126, 2013 | HEK293 ssDAF-12/GRIP1 lit1-tk-luc reporter; % of 3 µM dafachronic acid response | Nuclear hormone receptor DAF-12 (Strongyloides stercoralis);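 active = activation above the mean over all tested compounds plus 3 SD, cut at about 0.9% in these data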;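 note: 0% = DMSO-only wells and 100% = 3 µM delta7-dafachronic acid wells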
DAX1 inh-1 = DAX1 (NR0B1) inhibitors, primary screen, cell-based, HEK293, Gal4-DAX1, luciferase luminescence; inhibition, % at 6.75 µM; HEK293 Gal4-DAX1 luciferase reporter; hit rate 0.99% among 340,000; Nuclear receptor subfamily 0 group B member 1 (Homo sapiens), P51843; AID 504766, 2011;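 active = inhibition above the mean over all tested compounds plus 3 SD, cut at about 4.2% in these data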;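 note: 0% = DAX1-transfected cells with DMSO and 100% = empty-vector control cells with DMSO; inhibition shows as a rise in luminescence from relieved DAX1 repression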
Target sequence (P51843 207-470 limits assumed): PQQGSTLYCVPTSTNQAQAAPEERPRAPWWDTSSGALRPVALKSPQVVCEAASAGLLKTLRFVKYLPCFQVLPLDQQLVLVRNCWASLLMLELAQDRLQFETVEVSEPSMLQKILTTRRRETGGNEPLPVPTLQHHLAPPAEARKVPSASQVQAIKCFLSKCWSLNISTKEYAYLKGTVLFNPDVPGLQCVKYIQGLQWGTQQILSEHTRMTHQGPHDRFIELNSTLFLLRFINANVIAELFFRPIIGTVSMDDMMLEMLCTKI
hgDAF-12 ag = H. glycines DAF-12 receptor agonists, primary screen, cell-based, luminescence, HEK293, GAL4 fusion, UAS-luciferase. AID 687014, 2013. HEK293 GAL4-hgDAF12 UAS-luciferase reporter, agonist luminescence; normalized to butyrate control. Nuclear hormone receptor DAF-12 (Heterodera glycines), GAL4 fusion. activation, % at 6.8 µM. hit rate 1.8% among 370,000;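 active = activation above a cutoff set at the mean of all screened compounds plus 3 SD, cut at about 10% in these data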;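 note: 0% = DMSO wells and 100% = sodium butyrate wells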
DAX1 inh-2 = DAX1 (NR0B1) inhibitors on StAR promoter, primary screen, cell-based, luminescence, SF-1 (NR5A1), full-length DAX-1 | HEK293T StAR-luciferase reporter, SF-1/DAX-1 repression relief | inhibition, % at 6.8 µM | hit rate 1.1% among 370,000;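 active = inhibition above the mean over all tested compounds plus 3 SD, cut at about 3.6% in these data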;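 note: 0% = DAX-1 cells with DMSO and 100% = cells lacking DAX-1 with DMSO; higher inhibition means more luminescence from relief of DAX-1 repression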
* hit, by the source's call; . = no result given.

SMILES	hcDAF12 agonist	ssDAF12 agonist	DAX1 inh-1	hgDAF-12 ag	DAX1 inh-2
Cc1nc(NC(=S)NC(=O)c2cccs2)ccc1Br	5.3	1.3*	0.6	4.6	0.4
CNS(=O)(=O)c1cccc(C(=O)OCC(=O)Nc2ccc(OC)cc2[N+](=O)[O-])c1	-1.1	-1.8	4.3*	-1.2	-0.8
c1ccc(-c2nn[nH]n2)cc1	0.7	-1.2	1.3	-1.6	-0.3
Clc1cc(Cl)c(OCc2nc(-c3ccccn3)no2)cc1Cl	1.3	0.6	1.9	5.7	2.0
Cc1cc(Br)ccc1OCc1nnc(-c2ccccc2)o1	0.5	-1.2	.	3.6	0.7
Cc1c(C(=O)N2CCN(Cc3cccs3)CC2)oc2ccccc12	-0.5	-1.5	0.0	-0.6	0.4
COC(=O)c1c(NC(=O)c2ccccc2)sc(C(N)=O)c1C	3.5	1.0*	0.0	-3.6	1.8
c1ccc(C2CCC3(CC2)CCC3NCc2cccs2)cc1 (centres undefined)	-2.2	-1.5	.	-1.1	.
Cc1cc(C(=O)OCC(=O)NC2CCC(C)CC2)c(C)o1 (centres undefined)	-0.6	-1.2	0.6	-2.2	0.6
CN1CCN(c2nc(-c3ccccc3O)nc3ccccc23)CC1	6.5*	-0.3	1.2	3.8	-0.3
O=C(C(=O)N1CCC(CNS(=O)(=O)c2ccc(OC(F)(F)F)cc2)CC1)c1cc2ccccc2o1	-1.6	-1.4	.	0.3	-1.1
COC(=O)[C@]12C[C@H](CC(=O)N3CCOCC3)C(=O)N(Cc3ccccc3)C1=C[C@H](C(C)C)O[C@@H]2C1CC1	2.2	-0.2	.	3.8	-0.8
COc1ccc(CSc2nnnn2-c2ccccc2)cc1	-1.4	-1.1	1.0	-0.9	-1.1
Cc1c(C(=O)O)sc2nc(-c3cccs3)cc(C(F)(F)F)c12	0.7	-0.3	0.7	2.3	-0.3
O=C(c1cccs1)N1CCC(c2ccccc2)C1 (centres undefined)	2.3	0.2	1.2	12.1*	0.7
COc1cccc(NC(=O)n2nc(N)cc2-c2ccc(Cl)cc2)c1	-0.1	-0.6	-0.6	12.0*	-0.6
CN(C(=O)c1cc2sccc2n1C)C1CCCCC1	2.6	-0.8	1.0	11.8*	1.3
COc1ccc(-c2cc(=O)oc3cc(OC(C)C(=O)NCc4ccccn4)ccc23)cc1 (centres undefined)	2.9	-1.3	2.6	-6.3	-1.4
Cc1cc(O)ccc1Nc1nc(-c2cccnc2)cs1	2.1	-0.4	0.6	11.8*	1.7
CCc1ccc(C(=O)/C=C/c2cnn(C)c2C)s1	2.1	-0.8	5.2*	11.7*	3.1
Cc1ccc(S(=O)(=O)N2CCCC2C(=O)N2CCc3ccccc3C2)cc1C (centres undefined)	0.2	-0.1	.	0.3	0.2
Cc1nc(NC(=S)NC(=O)COc2ccc(Cl)cc2)ccc1Br	0.2	-0.8	6.0*	2.0	-0.5
C=CCn1c(C)nnc1SCC(=O)Nc1nccs1	-0.8	-0.8	0.1	2.2	0.3
Cc1ccc(-c2nc3ccccc3o2)cc1NC(=O)c1ccc2c(c1)OCO2	3.8	2.0*	2.1	11.4*	3.6*
O=C(/C=C/c1cccc(Br)c1)N1CCN(c2cccc(C(F)(F)F)c2)CC1	2.5	-1.4	-0.1	-3.5	-0.5
SMILES	hcDAF12 agonist	ssDAF12 agonist	DAX1 inh-1	hgDAF-12 ag	DAX1 inh-2
CCN1N=C(C)C=C(c2ccccc2)n2c1nc1ccccc12	0.7	-0.4	-1.4	0.1	-0.6
CC1(C(=O)NS(=O)(=O)c2ccccc2Cl)CCN1C(=O)C/C=C/c1ccccc1 (centres undefined)	0.4	-0.8	.	11.6*	-0.5
COCCCNC(=O)C[C@H]1C[C@@]2(C(=O)OC)C(=C[C@H](C(C)C)O[C@@H]2C2CC2)N(Cc2ccco2)C1=O	-1.4	-1.7	.	-2.8	-1.4
CCOC(=O)C1(C(=O)OCC)Cc2c([nH]c3ccccc23)[C@]2(N1)C(=O)N(C)c1ccc(Br)cc12	3.5	-0.5	.	-0.6	-1.2
CC(C)CN(CC(C)C)c1nnc(N)s1	-2.2	-0.7	5.9*	-2.1	0.2
CCOc1ccc(-n2c(SCC(=O)Nc3cccc4ccccc34)nnc2-c2cccs2)cc1	-0.3	-1.1	.	2.3	-2.9
Cn1c(=NC(=O)CS(=O)(=O)c2ccccc2)sc2ccccc21	2.8	0.6	1.1	1.1	1.3
Clc1ccc(Cn2ncc3c(NCCN4CCOCC4)ncnc32)cc1	-0.8	-1.2	-0.1	-0.7	-0.2
CCOC(=O)C1=C(C)NC(=O)C(C(N)=O)C12CCCC2 (centres undefined)	-0.5	-1.0	5.1*	-2.9	0.7
O=C(NCc1cc(Cl)cc(Cl)c1)c1csc([C@@H]2C[C@H](O)[C@@H](CO)O2)n1	0.8	-0.8	.	-4.8	0.0
Cc1nc(Nc2ccc(F)cc2)nc(Nc2ccc(F)cc2)c1[N+](=O)[O-]	-1.3	-0.9	4.7*	1.2	1.4
COc1ccc(CNC(=O)c2ccc(CS(=O)(=O)c3ccc(Br)cc3)o2)cc1	-2.3	-1.4	6.2*	3.1	-1.3
COc1ccc(OC)c2sc(N3CCc4ccccc4C3)nc12	-0.2	-1.5	-0.9	1.4	-0.9
CCCCOc1ccc(C(=O)N2CCNC(=O)C2CC(=O)OC(C)C)cc1 (centres undefined)	-0.7	1.9*	-0.6	0.1	-0.2
COc1ccc(OCCOc2ccc(/C=C3\C(=N)N4N=C(C)SC4=NC3=O)cc2)cc1	-1.1	-1.3	-0.1	1.4	-2.1
c1cc2c(cc1Nc1nc(-c3ccc4c(c3)OCO4)cs1)OCCO2	-1.2	-0.9	1.4	-0.4	0.0
O=C1CCC[C@@H]2Cc3nc4cc5c(cc4cc3[C@@H]3CCN1[C@H]23)OCO5	0.4	-1.1	6.1*	4.7	0.0
COc1cc(/C=C/c2cc[n+](C)cc2)ccc1OCC(=O)Nc1ccccc1	0.6	-0.7	1.7	1.4	0.3
c1csc(-c2nc(N3CCCCC3)no2)c1	3.3	-0.2	5.0*	5.7	1.3
CCCC(C)NC(=O)CC1Oc2ccccc2NC1=O (centres undefined)	-2.4	-0.8	.	1.6	0.7
CCCCc1nc2cc(C(=O)N3CCC(O)CC3)ccc2o1	6.2*	1.0*	1.4	10.9*	1.9
Nc1cc(=O)n(Cc2ccccc2)c(N)c1C(=O)NCc1ccccc1	1.9	0.0	.	2.5	-0.9
CCc1ccc(/C(C)=N/NC(=O)c2c[nH]c3ccccc23)s1	6.5*	1.1*	0.1	3.9	0.5

Source: PubChem
